# Source: PubChem (several laboratories)
# Most compounds without a hit are left out; they make up all but 1.3% or so of the library.
# UBC9 SUMO inh = inhibitors of in vitro SUMOylation cascade, primary screen, biochemical, HTRF, uHTS; HTRF SUMOylation assay, SAE1/SAE2 + UBC9; hit rate 0.36% among 290,000; inhibition, % at 35 µM; AID 2006, 2009; in the data active means inhibition above about 50%, passing the limit was not always enough
# Target sequence (P63279 whole entry, looked up): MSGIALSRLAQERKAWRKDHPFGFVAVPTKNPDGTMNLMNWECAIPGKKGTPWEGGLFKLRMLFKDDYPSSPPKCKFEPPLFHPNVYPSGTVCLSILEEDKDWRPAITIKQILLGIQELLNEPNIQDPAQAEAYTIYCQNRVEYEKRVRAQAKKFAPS
# NCF1 inh = p47phox/p22phox peptide binding inhibitors, primary screen, biochemical, uHTS, NADPH oxidase regulatory subunit; fluorescence polarization, 2 h; hit rate 0.53% among 220,000; Neutrophil cytosol factor 1 (Homo sapiens), P14598; inhibition, % at 24.7 µM; AID 1274, 2008;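 further: 0% = p47phox with labelled peptide and 100% = labelled peptide alone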
# eIF4E 4G PPI = eIF4E–eIF4G protein interaction inhibitors, primary screen, biochemical, uHTS, TR-FRET, eIF4GI fragment; TR-FRET eIF4E-eIF4GI(517-606) binding, 2 h; inhibition, % at 21.7 µM; hit rate 0.37% among 220,000;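 further: 0% = full FRET control wells and 100% = background wells lacking eIF4GI fragment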
# 14-3-3 Bad PPI = inhibitors of 14-3-3 zeta/Bad binding, primary screen, biochemical, TR-FRET, bovine 14-3-3 zeta. TR-FRET 14-3-3zeta/Dy647-pBad peptide displacement, 1 h. inhibition, % at 21.7 µM. hit rate 0.71% among 220,000;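 active means inhibition above about 70%, limit read from the data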;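 further: 0% = full 14-3-3 plus peptide FRET controls and 100% = background without 14-3-3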
# Target sequence (P63103 whole entry, looked up): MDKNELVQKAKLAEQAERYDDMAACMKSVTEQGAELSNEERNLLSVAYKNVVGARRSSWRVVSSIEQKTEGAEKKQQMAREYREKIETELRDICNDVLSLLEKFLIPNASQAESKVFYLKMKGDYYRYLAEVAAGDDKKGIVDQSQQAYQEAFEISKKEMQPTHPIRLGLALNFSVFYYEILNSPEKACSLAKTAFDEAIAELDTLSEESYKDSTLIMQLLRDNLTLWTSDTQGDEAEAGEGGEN
# * marks the source's active call; other numbers are inactive results; nt = no result given; + = active, no number; ! = not active in a repeat; [ ] = another dose, or the depositor's remark.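 How the source made its calls, unless noted: active means inhibition above about 30% (limit read from the data); inactive means the rest.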
SMILES,UBC9 SUMO inh,NCF1 inh,eIF4E 4G PPI,14-3-3 Bad PPI
O=S(=O)(c1ccccc1F)N1CCC(c2nc3ccccc3[nH]2)CC1,-10,nt,nt,nt
CCn1c(SCC(=O)c2ccc(O)c(O)c2)nnc1-c1ccccc1OC,12,70*,1,-18
O=C1NC(=O)C2(CCCCCCCCCCC2)N1,8,nt,nt,nt
Cc1cc(C)cc(Nc2nc(-c3ccc(S(=O)(=O)N4CCCC4)cc3)cs2)c1,6,-18,15,0
COC(=O)Nc1ccc2c(c1)N(C(=O)CCN1CCN3CCCC3C1)c1ccccc1CC2 (configuration not stated),14,-18,-14,72*!
CCOC(=O)C1(Cc2cccc(OC)c2)CCCN(Cc2c(C)nn(C(C)C)c2C)C1 (configuration not stated),12,12,97*,-5
CCOC(=O)c1nnn(-c2nonc2-n2cccc2)c1-c1cccc([N+](=O)[O-])c1,-4,-12,4,-13
O=c1cc(CN2CCN(S(=O)(=O)c3ccc4ccccc4c3)CC2)nc2sccn12,-5,5,3,-4
Cc1ccc(C)c(NC(=O)/C(C#N)=C/c2cn(CC(=O)NCc3ccco3)c3ccccc23)c1,54*,5,0,11
Cc1cnc2cc([N+](=O)[O-])ccc2n1,9,-8,21,-3
O=C(CSc1nnc(COc2ccc3c(c2)CCCC3)o1)Nc1ccc(F)cc1,23,-5,-3,87*
O=C(OC1CCCCC1)c1ccc2c(c1)C1C=CCC1C(C(=O)O)N2 (configuration not stated),-7,39*,62*[fluorescence artefact?],45
Cc1ccc2nc(NC(=O)c3ccc(-c4nc5ccccc5s4)s3)sc2c1,1,17,12,83*[fluorescence artefact?]
COc1ccc(S(=O)(=O)Nc2cc(SCC(=O)O)c(O)c3ccccc23)cc1,57*,nt,nt,nt
Cc1ccc(N=Nc2ccc(O)c(/C=N\NC(=O)c3ccc(N)cc3)c2)cc1C,29,-6,-25,85*[fluorescence artefact?]
COc1ccccc1N1CCN(C(=O)C(CC(C)C)NC(=O)C2CCCCC2)CC1 (configuration not stated),5,nt,nt,nt
COCCNc1ccc(N2C(=O)CCCC2=O)cc1[N+](=O)[O-],12,-3,1,-6
Cc1cc(NCc2ccccn2)ccc1Br,-11,-11,5,79*
COc1cc(C)ccc1OCCOCCOc1cccc2ccc(C)nc12,19,-3,4,31
CCOC(=O)C(C)/C(C)=N/NC(N)=S (configuration not stated),-7,-7,7,-22
Cc1ccc(S(=O)(=O)NCC2CCC(C(=O)NCCCN3CCCC3=O)CC2)cc1 (configuration not stated),11,nt,nt,nt
COc1cc(OC)c(/C=N/NC(=O)c2ccc(NC(C)=O)cc2)cc1Br,50*,15,42*,76*
COc1ccccc1Oc1ccc2c(c1)C(=O)N(c1cccc(O)c1)C2=O,-30,-13,9,-8
COc1cccc(Nc2nc(-c3ccc(O)cc3)cs2)c1,9,-21,2,-7
CC(=O)N(CN1C(=O)CCC1=O)c1ccc(Cl)c(Cl)c1,-13,-2,-3,82*
SMILES,UBC9 SUMO inh,NCF1 inh,eIF4E 4G PPI,14-3-3 Bad PPI
COC(=O)c1ccc(Nc2cc(C)nc3ccc(C)cc23)cc1,21,-11,-1,-6
CCCCC1=CC2=CC(=O)C(C)(OC(=O)CC)C(=O)C2=CN1CC(C)C (configuration not stated),-5,8,-4,-1
CCOC(=O)C1=C(C)OC(N)=C(C#N)C1c1cc2ccccc2nc1N1CCCCC1 (configuration not stated),8,81*,-9,41
CCCCCCCCCCCCCCCC[n+]1ccc(/C=N/O)cc1,0,97*,70*[fluorescence artefact?],99*[fluorescence artefact?]
Nn1c(SCC(=O)NCCCc2ccccc2)nnc1-c1cccnc1,20,-6,-3,-9
CCC(=O)Oc1ccc(NC(=O)CSCc2ccccc2)cc1,12,-9,-5,-5
O=C(c1cccc(F)c1)N1CCN(CC2CC3C=CC2C3)CC1 (configuration not stated),-38,-15,-11,49
CCN1CCN(CCOCCOc2ccccc2-c2ccccc2)CC1,3,5,3,71*
COc1ccc(-c2ccc3c(N)c(C(=O)c4ccc(OC)c(OC)c4)sc3n2)cc1,31,13,14,86*[fluorescence artefact?]
CCOC(=O)C1=C(C)OC(N)=C(C#N)C1c1cc2cc(C)ccc2nc1N1CCCCC1 (configuration not stated),24,49*,5,-71
O=C(CN1C(=O)/C(=C/c2ccco2)SC1=S)Nc1ccc(C(=O)O)c(O)c1,72*,nt,nt,nt
Cc1ccc(CNS(=O)(=O)c2ccc3c(c2)CCN3C(=O)CCCC(=O)O)cc1,23,0,-3,-2
Cc1ccc(-c2nnc(Oc3ccc(NC(=O)c4ccccc4)cc3)c3ccccc23)cc1,0,43*,13,23
CC(=O)c1cccc(NC(=O)COc2cc3oc(=O)c(CC(C)O)c(C)c3cc2Cl)c1 (configuration not stated),-1,-12,2,0
O=S(=O)(Nc1cc(Sc2cccc3cccnc23)c(O)c2ccccc12)c1ccc(F)cc1,67*,9,0,23
COc1ccccc1CCC(=O)N1CCC(n2nccc2NC(=O)C2CCOC2)CC1 (configuration not stated),15,nt,nt,nt
CC(=O)Nc1ccc(S(=O)(=O)NCc2ccc(C(=O)NCc3ccc(Cl)cc3)cc2)cc1,24,12,-37,74*
O=C1/C(=C\c2ccc(O)cc2)SC(=S)N1c1cccnc1,27,-1,12,33
O=C(O)/C=C/C(=O)Nc1ccc(NC(=O)c2ccccc2)c(Cl)c1,-11,-13,2,96*
NC(N)=NS(=O)(=O)c1ccc(NC(=S)NC(=O)c2sc3ccccc3c2Cl)cc1,0,20,5,76*
O=c1[nH]cc(N(CCO)CCO)c(=O)[nH]1,11,8,94*,0
CN(C)S(=O)(=O)c1cccc(NC(=S)Nc2ccc3cn[nH]c3c2)c1,25,-13,-1,-5
c1ccc(N2CCN(C3CCSC3)CC2)cc1 (configuration not stated),12,-4,-1,71*
COc1ccc(NC(=O)c2cc(-c3ccco3)nc3ccccc23)cc1S(=O)(=O)N1CCOCC1,36,-5,38*,49
O=C(O)CS(=O)(=O)CC(=O)O,25,-11,-1,20
COc1ccc(S(=O)(=O)NCCN2CCOCC2)c2ccccc12,3,-24,4,-7
COCCNC(=O)/C(C#N)=C\c1ccc(CNC(=O)C(=O)Nc2ccc(C)c(C)c2)o1,20,-14,3,-9
Cc1cnc([N+](=O)[O-])n1CCOC(=O)NC(=O)c1ccccc1,1,0,-3,-8
Cc1cc(=O)n2[nH]c(-c3ccsc3-n3c(C)ccc3C)cc2n1,65*,-19,7,17
